FAS TE block = FAS thioesterase domain inhibitors, primary screen, biochemical, fluorescence intensity, uHTS; recombinant FAS-TE, OMFH fluorogenic substrate, fluorescence endpoint; inhibition, % at 15 µM; Fatty acid synthase (Homo sapiens), P49327; 360,000 tested, 0.67% active;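 active = compounds whose normalised, plate-corrected inhibition of enzyme fluorescence in the single-dose primary screen is 50% or more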;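 also: 0% = DMSO with enzyme and 100% = substrate without enzyme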
m-calpain inh = inhibitors of pig calpain II, primary screen, biochemical, fluorogenic peptide substrate, 1536-well. inhibition, % at 16 µM. 220,000 tested, 0.37% active. purified calpain II, 30 min;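 active = inhibition above about 50%, limit read from the data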
H9c2 protect = cardioprotection against H2O2-induced cell death, primary screen, uHTS, H9c2 cells, ATPLite luminescence; H9c2 cardiomyocytes, H2O2 injury protection, 2 h; protection from H2O2 cell death, % at 20 µM; 360,000 tested, 0.63% active;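 active = compounds giving at least 50% protection of heart cells from peroxide-induced death in the single-dose screen, raw or plate-pattern-corrected value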;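 also: 0% = DMSO wells with peroxide and 100% = DMSO wells without peroxide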
beta cell repl = inducers of MIN6 beta-cell proliferation, primary screen, ATP luminescence, uHTS; MIN6 cells proliferation, ATPlite luminescence, 48 h; cells starved in 0.2% serum; 100% = growth in 10% serum; proliferation, % at 10 µM; 330,000 tested, 0.29% active; AID 2380, 2010;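 active = compounds whose signal lies at least 3.5 SD above the mean of all wells on their plate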;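 also: 0% = DMSO-treated cells in low-serum medium and 100% = 10% serum control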
TAG inh = inhibitors of triacylglycerol accumulation, primary screen, cell-based, uHTS, fluorescence, H9c2; AID 651582, 2012; 230,000 tested, 0.66% active; H9c2 cells, Nile Red lipid (TAG) fluorescence; cells loaded with 200 µM oleic acid; inhibition, % at 12.5 µM;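 active = pattern-corrected inhibition of lipid staining of at least 50% with the nuclear-stain viability signal not falling by more than 50%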;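 also: 0% = DMSO wells and 100% = triacsin C control wells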
aDG glyco up = activators of alpha-DG glycosylation, primary screen, uHTS, Pro5-aDG cells, AlphaScreen; alpha-DG glycosylation AlphaScreen (IIH6); 0% Pro5, 100% B10-LARGE cell signal; activation, % at 10 µM; 360,000 tested, 0.22% active; AID 624168, 2012;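 active = activation of at least 8% versus controls, or a plate z-score of at least 8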;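 also: Pro5 are CHO cells carrying HIG-tagged alpha-DG that lacks glycosylation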
H9c2 TAG conf = triacylglycerol accumulation inhibitors, retest, confirmation, cell-based, single concentration, Nile Red fluorescence, H9c2. inhibition, % at 12.5 µM. H9c2 lipid accumulation; cells loaded with 200 µM oleic acid. 990 tested, 71% active. AID 651629, 2012. shares compounds with TAG inh;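 active = mean inhibition across replicates of 40% or more; inactive = mean inhibition below 40%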;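 also: plate controls were DMSO only wells for no effect and Triacsin C treated wells for full effect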
* hit, by the source's call; i = inactive; · = not tested or not shown; ! = a repeat was not active. A selection: hits, their analogues and other compounds. The true share with any hit is near 2.3%.

SMILES	FAS TE block	m-calpain inh	H9c2 protect	beta cell repl	TAG inh	aDG glyco up	H9c2 TAG conf
COc1cccc(/C=N/NC(=O)Cn2ccnc2C)c1	-6.8	-4.4	-5.9	-0.4	·	-0.1	·
CC1(C)NC(=O)N(CC(=O)OCC(=O)N2CCN(S(=O)(=O)c3ccccc3)CC2)C1=O	-7.3	·	1.7	4.3	-4.1	0.1	·
COc1cc(NC(=O)c2nccnc2N)cc(C(=O)Nc2cccc(C(F)(F)F)c2)c1	17.4	-48.2	0.5	-1.6	61.0*!	0.3	35.1
COc1ccc(Nc2oc(-c3ccc(Cl)cc3)nc2C#N)cc1	0.1	-17.7	-26.3	-1.1	54.4*	-0.2	52.1*
CCCCCCn1c2c(c(=N)c3c1CCC3)CCC2	-2.6	-4.9	-9.4	-6.1	·	0.1	·
CCC(C)NCC(=O)Nc1ccc(-c2nc3cc(NC(=O)CNC(C)CC)ccc3o2)cc1 (centres undefined)	-5.6	i	-14.6	-4.1	53.2*	0.2	31.4
CC1CC(C)CN(S(=O)(=O)c2ccc(C(=O)N3CC(C)OC(C)C3)cc2)C1 (centres undefined)	0.5	·	-1.1	-2.2	3.5	0.2	·
COc1ccc(NS(=O)(=O)c2cccc(C(=O)N/N=C/c3cn(-c4ccccc4)nc3-c3ccccc3)c2)cc1	24.0	-96.9	7.4	-3.1	60.2*	-0.1	62.1*
O=C(CN(C(=O)c1ccc(Cl)cc1Cl)N1C(=O)C2C3C=CC(C3)C2C1=O)c1ccc(F)cc1 (centres undefined)	17.1	·	3.1	2.8	·	0.2	·
CC(C)(C)OC(=O)N[C@@H](Cc1ccccc1)c1nnc(S(=O)(=O)Cc2ccccc2)o1	·	-10.0	·	-5.3	·	·	·
CCO[C@@H]1OC(C(=O)N2CCN(Cc3ccc4c(c3)OCO4)CC2)=C[C@H](C)[C@H]1CCCO	-11.6	2.5	0.0	2.8	53.0*	-0.2	-5.0
O=C(NC(=S)/C(=C1\CCCCCN1)[N+](=O)[O-])c1ccccc1	0.1	·	-31.2	-5.3	-4.6	0.0	·
COc1cc(C(=O)OCC(=O)Nc2cccc(S(=O)(=O)N3CCCC3)c2)ccc1OCC(C)C	28.2	·	-1.4	-1.8	-0.5	0.1	·
C=C(C)c1cccc(C(C)(C)NC(=O)N2CCC(C(N)=O)CC2)c1	-5.4	-8.1	8.9	1.0	58.7*	0.0	7.2
CCCNC(=O)C1(C)CCN(C(=O)c2ccc3c(c2)CCO3)C1 (centres undefined)	-9.5	·	8.0	·	-5.0	0.1	·
CN(C)CCNC=C(C(=O)Nc1ccc(Cl)cc1Cl)C(=O)Nc1ccc(Cl)cc1Cl	5.4	5.3	-34.2	-3.8	102.0*	-0.9	92.5*
Cc1ccc(-c2nnc(SCC(=O)N/N=C/c3c(C)nn(-c4ccccc4)c3C)n2-c2ccccc2)cc1	32.8	-91.2	0.7	0.0	-0.1	0.7	·
COc1ccc(C(CCN2CCCC(C)C2)c2c(OC)cc(OC)c3c(C)cc(=O)oc23)cc1 (centres undefined)	41.7	-45.0	4.8	-4.8	-16.6	0.3	·
CCOC(=O)CSC1=C(C#N)C(c2ccccc2OCC)C(C(=O)OCC)C(=O)N1 (centres undefined)	-0.8	8.7	7.8	0.0	-19.0	0.0	·
C[C@H]1CCCCO[C@H](CN(C)CC2CCCCC2)[C@@H](C)CN([C@@H](C)CO)C(=O)c2cc(NS(=O)(=O)c3ccccc3)ccc2O1	-0.9	·	-3.7	·	56.9*	0.3	57.6*
CCOc1ccc(NC(=O)c2ccc(NC(=O)CSc3nc4ccccc4c(=O)[nH]3)cc2)cc1	1.2	-67.0	8.2	-4.7	60.8*	-0.1	62.8*
O=C1COc2ccc(C(=O)CSc3nc4ccccc4c(=O)n3-c3ccc(Cl)c(Cl)c3)cc2N1	1.0	-33.7	1.6	-6.0	61.3*	0.3	65.9*
COc1ccc(NC(=O)Cn2c(-c3ccccc3)cn(-c3ccc(C)cc3)c2=O)cc1	15.6	-7.1	-2.7	-1.0	56.5*	-0.5	27.3
CCN(C[C@H]1N[C@@](Cc2ccccc2)(C(=O)OC)[C@H]2C(=O)N(Cc3ccccc3)C(=O)[C@@H]12)S(=O)(=O)c1ccccc1	27.4	·	17.9	-3.4	-5.3	0.1	·
COc1ccc(N2CCN(C(=O)c3cc(=O)[nH]c4ccccc34)CC2)cc1	-1.1	5.0	-4.0	2.4	-0.7	0.4	·
SMILES	FAS TE block	m-calpain inh	H9c2 protect	beta cell repl	TAG inh	aDG glyco up	H9c2 TAG conf
CC1(C)CCCN(Cc2c(O)ccc3c(=O)c(-c4nc5ccccc5s4)c(N)oc23)C1	-26.1	-135.7	9.1	-6.6	55.4*	-0.2	67.8*
CC(C(=O)N1CCc2ccccc21)N(C)CC(=O)Nc1ccccc1Cl (centres undefined)	9.6	·	-2.0	2.2	-10.7	0.2	·
Cc1ccc(NC(=O)COC(=O)c2ccc3c(c2)NC(=O)C2CCCN32)cc1 (centres undefined)	-2.8	-206.5	19.0	-4.7	66.4*	-0.1	22.1
O=C(O)CNc1nc(NCc2ccc(Cl)cc2)ccc1[N+](=O)[O-]	-4.9	·	-4.2	·	-8.4	-0.1	·
COc1ccc2cc3cc(C(=O)NCC4COc5ccccc5O4)oc3nc2c1 (centres undefined)	1.2	i	-15.2	0.0	56.9*	1.9	32.9
O=C1Nc2ccc(Br)cc2/C1=N\N=C\C1=C(N2CCOCC2)C(=C/c2ccccc2)/CC1	39.9	·	-6.5	·	84.5*	-0.7	136.4*
CN(C)CCNC(=O)C(=O)Nc1ccc2c(c1)N(S(=O)(=O)c1cccs1)CCC2	-6.7	·	4.7	-2.1	53.7*	0.1	54.0*
NC(=O)c1ccsc1NC(=O)COC(=O)CCc1ccccc1	3.5	·	-19.0	·	7.9	0.0	·
CSc1cc(-c2ccc(Cl)cc2)n(Cc2ccccc2)c(=O)c1C#N	5.7	-39.8	-14.4	-4.4	64.1*	-0.2	36.5
CN1CCN(CCCNC(=O)Nc2ccc([N+](=O)[O-])cc2)CC1	-0.9	·	-7.7	-3.9	·	-0.1	·
N#Cc1cccc2c1-c1ccccc1/C2=N/NC(N)=S	7.3	·	16.3	-3.0	·	0.0	·
COc1cc(C#Cc2c(-c3cncn3C)n(C)c3ccc(-c4ccc5cc[nH]c5c4)cc23)cc(OC)c1	22.8	·	1.6	-5.9	81.5*	4.5	74.4*
NS(=O)(=O)c1ccc(O)c(N2C(=O)c3cccc4c(C(=O)c5ccccc5)ccc(c34)C2=O)c1	·	8.0	·	·	·	·	·
CN(CC(=O)Nc1ccc(F)cc1)C(=O)c1cccc(S(=O)(=O)N2CCN(c3ccc(F)cc3)CC2)c1	15.6	·	-22.3	-1.7	2.9	1.6	·
COCCCNC(=O)C(=O)Nc1ccc2c(c1)N(S(=O)(=O)c1cccs1)CCC2	3.1	·	0.0	-3.1	54.1*	-0.3	60.9*

Compound activity as filed in PubChem.
